mHTT-CaM PPI inh = mutant huntingtin-calmodulin interaction inhibitors – biochemical, AlphaScreen, primary screen. P42858. actives 3.6% (n = 190,000). AlphaScreen His-mHTT/GST-CaM binding, luminescence. inhibition, % at 15 µM
Target sequence (P42858 whole entry, looked up, change not shown): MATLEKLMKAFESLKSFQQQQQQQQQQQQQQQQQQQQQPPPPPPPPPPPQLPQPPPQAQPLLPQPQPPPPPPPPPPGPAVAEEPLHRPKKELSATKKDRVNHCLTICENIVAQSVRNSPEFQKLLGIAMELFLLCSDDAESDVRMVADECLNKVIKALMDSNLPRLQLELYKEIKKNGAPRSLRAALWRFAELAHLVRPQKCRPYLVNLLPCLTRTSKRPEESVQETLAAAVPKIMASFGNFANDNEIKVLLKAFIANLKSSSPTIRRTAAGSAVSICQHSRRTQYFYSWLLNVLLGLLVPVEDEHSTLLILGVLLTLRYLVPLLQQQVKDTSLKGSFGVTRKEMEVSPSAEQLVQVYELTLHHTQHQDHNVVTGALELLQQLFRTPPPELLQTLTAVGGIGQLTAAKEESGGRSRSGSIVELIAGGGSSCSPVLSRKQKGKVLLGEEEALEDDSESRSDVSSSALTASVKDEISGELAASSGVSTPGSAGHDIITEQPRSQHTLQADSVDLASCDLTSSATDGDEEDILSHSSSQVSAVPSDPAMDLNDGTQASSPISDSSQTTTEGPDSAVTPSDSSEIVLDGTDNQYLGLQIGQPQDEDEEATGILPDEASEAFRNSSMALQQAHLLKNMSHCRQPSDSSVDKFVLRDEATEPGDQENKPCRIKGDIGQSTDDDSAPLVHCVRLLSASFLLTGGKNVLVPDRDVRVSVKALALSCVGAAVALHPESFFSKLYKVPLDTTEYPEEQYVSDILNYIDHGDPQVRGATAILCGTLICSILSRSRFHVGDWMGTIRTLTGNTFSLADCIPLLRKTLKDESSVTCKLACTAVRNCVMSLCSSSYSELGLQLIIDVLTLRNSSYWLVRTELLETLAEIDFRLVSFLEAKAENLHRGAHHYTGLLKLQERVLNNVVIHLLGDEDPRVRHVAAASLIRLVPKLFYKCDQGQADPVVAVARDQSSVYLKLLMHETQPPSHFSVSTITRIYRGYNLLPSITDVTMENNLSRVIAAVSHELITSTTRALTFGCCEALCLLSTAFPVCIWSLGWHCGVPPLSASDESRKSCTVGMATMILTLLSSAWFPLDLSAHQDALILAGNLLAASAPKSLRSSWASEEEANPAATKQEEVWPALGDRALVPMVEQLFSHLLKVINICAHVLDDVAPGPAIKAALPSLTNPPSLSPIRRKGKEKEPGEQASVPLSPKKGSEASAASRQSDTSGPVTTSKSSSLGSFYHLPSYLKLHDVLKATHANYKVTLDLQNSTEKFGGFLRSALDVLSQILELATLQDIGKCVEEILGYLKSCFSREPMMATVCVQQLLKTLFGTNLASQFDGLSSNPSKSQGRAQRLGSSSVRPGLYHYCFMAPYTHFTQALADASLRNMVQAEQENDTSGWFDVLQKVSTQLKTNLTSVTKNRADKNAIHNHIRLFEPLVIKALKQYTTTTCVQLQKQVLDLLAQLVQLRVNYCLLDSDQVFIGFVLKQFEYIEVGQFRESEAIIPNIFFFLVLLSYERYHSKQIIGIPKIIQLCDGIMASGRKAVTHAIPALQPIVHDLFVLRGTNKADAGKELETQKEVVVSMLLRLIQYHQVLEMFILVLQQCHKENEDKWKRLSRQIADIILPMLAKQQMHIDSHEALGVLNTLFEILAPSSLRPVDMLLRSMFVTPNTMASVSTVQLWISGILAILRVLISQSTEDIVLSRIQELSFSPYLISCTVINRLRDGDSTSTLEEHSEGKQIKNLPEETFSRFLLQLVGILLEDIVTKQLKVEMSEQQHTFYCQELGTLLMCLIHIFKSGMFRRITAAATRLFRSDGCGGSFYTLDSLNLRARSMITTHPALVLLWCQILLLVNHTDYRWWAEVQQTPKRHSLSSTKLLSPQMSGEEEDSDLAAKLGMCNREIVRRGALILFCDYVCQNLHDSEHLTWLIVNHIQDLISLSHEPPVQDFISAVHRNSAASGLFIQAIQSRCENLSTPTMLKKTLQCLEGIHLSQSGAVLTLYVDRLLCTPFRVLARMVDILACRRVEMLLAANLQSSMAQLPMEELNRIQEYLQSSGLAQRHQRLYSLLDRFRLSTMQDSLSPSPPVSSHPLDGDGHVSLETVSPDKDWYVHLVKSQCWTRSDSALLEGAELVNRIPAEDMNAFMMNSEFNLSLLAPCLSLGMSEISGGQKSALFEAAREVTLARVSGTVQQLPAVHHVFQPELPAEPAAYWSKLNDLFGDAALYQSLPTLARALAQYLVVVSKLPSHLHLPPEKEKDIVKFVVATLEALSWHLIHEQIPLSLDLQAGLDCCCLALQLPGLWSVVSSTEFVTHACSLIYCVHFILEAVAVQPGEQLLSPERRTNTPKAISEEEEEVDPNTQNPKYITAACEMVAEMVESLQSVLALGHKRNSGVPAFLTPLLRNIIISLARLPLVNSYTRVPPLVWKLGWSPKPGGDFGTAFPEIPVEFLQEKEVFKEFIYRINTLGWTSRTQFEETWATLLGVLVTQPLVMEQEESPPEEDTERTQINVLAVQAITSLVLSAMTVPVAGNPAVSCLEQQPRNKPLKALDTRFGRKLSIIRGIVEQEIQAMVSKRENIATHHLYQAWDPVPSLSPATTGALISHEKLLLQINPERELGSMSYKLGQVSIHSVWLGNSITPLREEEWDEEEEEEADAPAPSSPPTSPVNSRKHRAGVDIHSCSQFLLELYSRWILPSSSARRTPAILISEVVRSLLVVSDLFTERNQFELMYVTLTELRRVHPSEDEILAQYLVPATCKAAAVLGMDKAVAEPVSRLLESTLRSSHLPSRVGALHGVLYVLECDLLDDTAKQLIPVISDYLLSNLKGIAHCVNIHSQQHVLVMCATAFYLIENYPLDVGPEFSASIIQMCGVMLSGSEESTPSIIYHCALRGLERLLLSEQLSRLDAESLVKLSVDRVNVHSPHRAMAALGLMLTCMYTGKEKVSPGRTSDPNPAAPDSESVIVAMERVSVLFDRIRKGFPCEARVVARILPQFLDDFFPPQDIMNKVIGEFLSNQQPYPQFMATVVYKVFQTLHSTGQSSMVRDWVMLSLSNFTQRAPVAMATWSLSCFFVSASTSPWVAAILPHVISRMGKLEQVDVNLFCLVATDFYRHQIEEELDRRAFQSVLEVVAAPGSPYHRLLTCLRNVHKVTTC
Pf apPOL inh = Pf-apPOL inhibitors, biochemical, fluorescence; actives 0.25% (n = 210,000); inhibition, % at 10 µM; Recombinant Pf-apPOL, molecular beacon fluorescence, 1.5 h
A number is an active result; – = inactive; · = no result given; ! = not active in a repeat. This is a sample that favours compounds with a hit; in the whole collection about 3.6% have one here. Cut-off read from the data, not from the text of the source: active = inhibition above about 50%; inactive = the rest.

SMILES | mHTT-CaM PPI inh | Pf apPOL inh
NC(=O)C1CCN(C(c2cccc(F)c2)c2sc3nc(-c4ccco4)nn3c2O)CC1 (centres undefined) | – | –
COc1ccc(C2=NN3C(C2)c2cc(OC)ccc2OC3c2cc(OC)c(OC)c(OC)c2)cc1 (centres undefined) | 59.0 | –
COc1cccc2cc(C(=O)Nc3cccc(Cl)c3Cl)oc12 | – | –
CC(=O)N1c2ccccc2NC2=C(C(=O)CC(C)(C)C2)C1CC1CC=C(C)C1(C)C (centres undefined) | – | –
COc1cccc(/C=C2/C(=O)N(c3ccccc3)N=C2C)c1OC | – | –
O=C(NCc1ccncc1)C(=O)Nc1ccc(Cl)c(Cl)c1 | – | –
COc1ccc(N=Cc2cc3c(cc2O)OC(N)=C(C#N)C3c2cccc(F)c2)cc1 (centres undefined) | 81 | –
Cc1cc(N2CCN(c3ncccn3)CC2)nc2ccc(NC(=O)Cc3cccs3)cc12 | – | –
COc1ccc(-n2nc(C(=O)NCC(=O)N(C)Cc3ccccc3)c3ccccc3c2=O)cc1 | 66.0 | –
COc1cc(C(CCN2CCOCC2)c2c(OC)cc(OC)c3ccc(=O)oc23)cc(OC)c1OC (centres undefined) | – | –
Cc1ccc(CNC(=O)C2CCN(c3nn4c(=O)c5c(nc4s3)CCCC5)CC2)cc1 | 89 | –
N#Cc1cccc(S(=O)(=O)N2CCC(c3cc(N)on3)CC2)c1 | – | –
COc1cccc(C2=NC3(CCN(C)CC3)NC(c3cccc(OC)c3O)C2)c1 (centres undefined) | – | –
COc1ccccc1Nc1nc(-c2c(C)nc3cc(C)ccn23)cs1 | 76.3 | –
Clc1ccc(N2COc3cc4c(cc3C2)OCO4)cc1 | – | –
CCCC(=O)Nc1ccc(NC(=O)c2ccc(C)cc2)cc1 | – | –
Cc1ccc(C2=NC(=Cc3ccc(N(C)C)cc3)C(=O)O2)cc1 | – | –
Cc1ccc(Cl)c2c1C(=O)c1ccccc1C2=O | – | –
OCCN=c1scc(-c2ccc(Br)cc2)n1-c1ccccc1 | 60 | –
O=C(NC1CCCC1)C(c1cc2c(cc1[N+](=O)[O-])OCO2)N(CCO)Cc1ccccc1 (centres undefined) | – | –
COc1ccccc1Nc1ncc2c(n1)CCN(Cc1ccc3c(c1)OCCO3)C2 | – | –
O=C(Nc1cccc(F)c1)/C(=C\c1cccc([N+](=O)[O-])c1)NC(=O)c1ccccc1Cl | – | –
CN(C)c1ccc(/C=C2\SC(=O)N(CN3CCOCC3)C2=O)cc1 | – | –
CN1CCN(C(=O)CCC2CCCN(C(=O)Nc3cccc(F)c3)C2)CC1 (centres undefined) | – | –
Cc1ccc(-n2c3c(cc(C(=O)NC4CC(C)(C)NC(C)(C)C4)c2=O)C(=O)CC(C)(C)C3)cc1 | – | –
SMILES | mHTT-CaM PPI inh | Pf apPOL inh
CN1CCN(c2cc(N3CCN(S(C)(=O)=O)CC3)ccc2[N+](=O)[O-])CC1 | – | –
COc1cc(CCCO)cc(-c2cc(CCCO)cc(OC)c2O)c1O | – | –
CCN(CC)c1nc(C)nc2sc(C(=O)Nc3cc(OC)c(OC)c(OC)c3)c(C)c12 | 51 | –
Cc1ccc(NC(=O)c2ccc3c(c2)n(C)c(=O)c2ccnn23)cc1F | – | –
O=S(=O)(c1ccccc1)c1nc(Cc2ccccc2)oc1N1CCCCCC1 | – | 68
COc1ccc(C2=NNC(c3ccc(Br)cc3)C2)c(O)c1 (centres undefined) | – | –
Cc1ccc(/C=C2\Sc3ccccc3C2=O)cc1[N+](=O)[O-] | – | –
CN(C)n1cccc1C=C(C#N)C(=O)c1ccco1 | · | –
COc1cccc(CNC(=O)N2CCC3(CC2)Nc2cc(F)ccc2-n2cccc23)c1 | – | –
CCOc1ccc(CCNS(=O)(=O)c2ccc([N+](=O)[O-])cc2)cc1OCC | – | –
Cc1cccc(-c2nccc(C3CCCN(C(=O)C(C)(C)C)C3)n2)c1 (centres undefined) | – | –
O=C1CC(c2ccccc2Cl)CC2=C1C(c1ccc(F)cc1)Nc1ccccc1N2 (centres undefined) | 57.0 | –
CCOc1ccc(C=C2C(=O)c3ccccc3C2=O)cc1OC | – | –
CNc1cc(Nc2cccc(C)c2)c2c3c(onc13)-c1ccccc1C2=O | 89 | –
COc1ccccc1N(CC(O)COc1ccc(C)cc1)S(=O)(=O)c1ccccc1 (centres undefined) | 52 | –
Cc1ccc(C2C3=C(NCCN=C3c3ccccc3)C(=O)N2c2ccccc2)cc1 (centres undefined) | 80 | –
C=CCc1ccccc1OCC(O)CN1CCN(c2ccccc2OC)CC1 (centres undefined) | – | –
CC12C=CC3(CN(Cc4ccccc4)C(=O)C3C1C(=O)NCc1ccccn1)O2 (centres undefined) | – | –
O=[N+]([O-])c1c(Cl)cc(O)c2c1C1C=CCC1C(C1CC=CCC1)N2 (centres undefined) | 80.0 | –
CCOc1cc(CNc2ccc3c(c2)CCC3)ccc1O | 51.4 | –
O=C(Nc1cccnc1)C1C(c2ccccc2)C1(Cl)Cl (centres undefined) | – | –
CCCNc1cc(N2CCC(CCC(=O)Nc3ccc4c(c3)OCO4)CC2)ncn1 | 60 | –
Nc1ccc2c(c1)OC1(CCCC1)O2 | 59.8! | –
COc1ccc(C=C2Oc3cc(OC(=O)C(C)(C)C)ccc3C2=O)c(OC)c1 | – | –
COc1ccc(C(=S)NN)cc1 | 58.2 | ·
SMILES | mHTT-CaM PPI inh | Pf apPOL inh
COc1ccc(CO)cc1OCc1ccccc1 | · | –
CCN(CC)CCCN1C(=O)C(O)=C(C(=O)c2ccc(C)o2)C1c1ccncc1 (centres undefined) | – | –
CC1(C)C(C=C(Cl)Cl)C1C(=O)Nc1ccc(S(N)(=O)=O)cc1 (centres undefined) | – | –
O=C1[C@H](Cc2ccccc2)NCCCC[C@H](c2ccc(Cl)cc2)N1Cc1ccccc1 | – | –
CCc1[nH]nc(-c2ccc(OC)cc2OC)c1NC(C)=O | 97 | 84
COc1ccc(C2NC(=O)NC(C)=C2C(=O)Nc2ccc(F)c(F)c2)cc1OC (centres undefined) | – | 65.1!
CCc1ccc(S(=O)(=O)N=C2C=C(Nc3ccccc3OC)C(=O)c3ccccc32)cc1 | 93 | –
O=C(CN1CCC2(CC1)N=C(c1cccc(Cl)c1)C(=O)N2)Nc1cccc(Cl)c1 | – | –
CS(=O)(=O)Nc1ccccc1I | – | –
COc1ccc(S(=O)(=O)NCCC2CCN(C(=O)c3ccccc3)CC2)cc1Cl | – | –
COc1ccc2nc(N3CCCC(C(=O)NCc4ccccc4)C3)[nH]c2c1 (centres undefined) | – | –
COC(=O)c1ccc(NC(=O)Cc2csc(NC(=O)Nc3ccccc3OC)n2)cc1 | – | –
O=C(CCn1c(=O)[nH]c2ccsc2c1=O)NC1CC1 | – | –
Cc1nnc(NC(=O)CSc2nnc(-c3ccco3)c(-c3ccco3)n2)s1 | 67.0 | –
OC1OC(C2COC3(CCCCC3)O2)C2OC3(CCCCC3)OC12 (centres undefined) | – | –
Fc1ccc(Nc2ncc3c(n2)CCN(Cc2cc(Br)cs2)C3)cc1 | – | –

Screening results deposited in PubChem by University of Kansas High Throughput Screening Laboratory.
